The results in this text go back to ChEMBL document CHEMBL3988442, “University of Dundee, Small-Polar-MMV Screening Library” (2021).

For the assay, the system named is Leishmania donovani. Put plainly: Leishmania intramacrophage assay. In kind it is functional, organism-based. Also noted: scale not given: in the data most compounds retested in dose-response had high values.

Among all 69,000 compounds or so, about 1,000 (1.4%) showed an effect of 50% or more. The entries come from a sample that favours strong results as a whole.

For `Cc1nc(-c2ccc(F)c(F)c2)cc(C2CCNCC2)n1.Cl`, the “Percent Effect” value (30.3 µM, […]) amounted to 47.49%.

Take `Cc1c(CN(C)c2cc(C3CCCNC3)ncn2)[nH]c2ccccc12` (stereo unspecified): the “Percent Effect” value (30.3 µM, […]) was determined as 16.72%.

For the compound `CCN(Cc1ccncc1)c1cc(C2CCNCC2)nc(C)n1`, where the note is “30.3 µM, […]”, the “Percent Effect” value turned out to be 4.844%.

With `Cc1nc(C2CCNCC2)cc(N(C)Cc2cc3cc(F)ccc3[nH]2)n1`, for the setting “30.3 µM, […]”, the “Percent Effect” value was found to be 78.55%.

`CCN(Cc1c(F)cccc1Cl)c1cc(C2CCNCC2)nc(C)n1`: the “Percent Effect” value (30.3 µM, […]) came out at 100.4%.

`CN(Cc1cc2cc(F)ccc2[nH]1)C(=O)C1CC(=O)N(C2CCCC2)C1` (stereo unspecified): where the note is “30.3 µM, […]”, the “Percent Effect” value was determined as 9.704%.

As to `Cc1nc(-c2ccc(F)cc2)cc(C2CCNCC2)n1`, where the note is “30.3 µM, […]”, the “Percent Effect” value stood at 99.23%.

Take `COc1ccc2[nH]c(CNc3cc(C4CCNCC4)nc(C)n3)cc2c1`: for the setting “30.3 µM, […]”, the “Percent Effect” value is given as -59.5%.

Regarding `CCN(Cc1ccncc1)c1cc(C2CCCNC2)nc(C)n1` (stereo unspecified), the “Percent Effect” value (30.3 µM, […]) is -18.58%.

As to `CN(Cc1cc2cc(F)ccc2[nH]1)c1cc(C2CCCNC2)ncn1` (stereo unspecified), the “Percent Effect” value (30.3 µM, […]) was determined as 78.22%.

For `Cc1nc(C2CCNCC2)cc(N(C)CCc2cn[nH]c2)n1`, the “Percent Effect” value (30.3 µM, […]) is 2.569%.

As to `Cc1ccc(-c2cc(C3CCNCC3)nc(C)n2)cc1.Cl`, the “Percent Effect” value (30.3 µM, […]) was 14.23%.

`CN(C)c1ccc(NC(=O)c2cccc(N(C)C)c2)nc1`: the “Percent Effect” value (30.3 µM, […]) is recorded as -2.123%.

`CCC(Nc1nc(C)nc2c1cnn2C)c1ncnn1CC` (stereo unspecified): the “Percent Effect” value (30.3 µM, […]) worked out at 26.92%.

`O=C(CCn1ccc2cc(Br)ccc21)/N=c1\[nH]nc(C2CCCO2)s1` (stereo unspecified): where the note is “30.3 µM, […]”, the “Percent Effect” value is given as 4.273%.

For `Cc1ccoc1-c1nnc(CNCC2CCCN2c2cccnn2)o1` (stereo unspecified), the “Percent Effect” value (30 µM, 30.03 µM) is given as -17.44%.

With `COCCN(C)C[C@@H]1CN(C(=O)c2ccc(C)cc2)C[C@@H]1CO`, the “Percent Effect” value (30.3 µM, […]) was determined as 11.58%.

Consider `CN1CCCC2(CCN(C(=O)Cn3ncc4ccccc4c3=O)C2)C1=O` (stereo unspecified), for which, under “30.3 µM, […]”, the “Percent Effect” value is listed as -13.05%.

With `Cc1ccc(CN2CCN(CC(=O)N(C)C)[C@@H]3CS(=O)(=O)C[C@@H]32)cc1C`, for the setting “30.3 µM, […]”, the “Percent Effect” value is on record as 18.74%.

Consider `COc1ccc(-c2noc(C(N)CCSC)n2)cc1` (stereo unspecified), for which the “Percent Effect” value (30.3 µM, […]) is on record as -25.69%.

On to `N[C@H]1CN(CCOc2ccc(F)cc2)C[C@@H]1C1CC1`, for which the “Percent Effect” value (30.3 µM, […]) stood at 44.73%.

Turning to `N[C@H]1CN(CCCOc2ccccc2)C[C@@H]1C1CC1`, the “Percent Effect” value (30.3 µM, […]) stood at 66.02%.

In the case of `NC(=O)c1ccc(OCCCN2C[C@H](C3CC3)[C@@H](N)C2)cc1`, the “Percent Effect” value (30.3 µM, […]) came out at 42.52%.

`COCc1nn(C(C)C)c2c1CCN(Cc1nccs1)C2.O=C(O)C(F)(F)F`: the “Percent Effect” value (30.3 µM, […]) is -18.46%.

For the compound `CCn1cc(-c2c(C)c(C3CCOC(C)(C)C3)nc(N)c2C#N)cn1` (stereo unspecified), the “Percent Effect” value (30.3 µM, […]) was found to be 20.42%.

Turning to `Cc1c(C2CCOC(C)(C)C2)nc(N)c(C#N)c1-c1ccc(O)cc1` (stereo unspecified), the “Percent Effect” value (30.3 µM, […]) is given as -5.002%.

`CCCc1c(C2CCOC(C)(C)C2)nc(N)c(C#N)c1-c1cnn(C)c1` (stereo unspecified): where the note is “30.3 µM, […]”, the “Percent Effect” value is given as 65.78%.

Turning to `CC(C)Oc1ccc(CN2CCC(c3n[nH]c4ncccc34)CC2)cc1`, for the setting “30.3 µM, […]”, the “Percent Effect” value was 1.844%.

`Cc1ccc(N2CCN(c3ccccc3C)CC2C)nn1` (stereo unspecified): the “Percent Effect” value (30.3 µM, […]) worked out at 9.128%.

Consider `Cc1ccccc1N1CCN(c2cc(N(C)C)ncn2)C(C)C1` (stereo unspecified), for which the “Percent Effect” value (30.3 µM, […]) was determined as 15.61%.

Consider `Cc1ccccc1N1CCN(c2ccncn2)C(C)C1` (stereo unspecified), for which the “Percent Effect” value (30.3 µM, […]) was 61.35%.

`Cc1nn(C)c(C)c1CN(C)c1nc(C2CCCC2)nc2c1cnn2C`: the “Percent Effect” value (30.3 µM, […]) was 17.71%.

In the case of `CN1CCC(c2n[nH]c3ncccc23)C1.O=CO` (stereo unspecified), where the note is “30.3 µM, […]”, the “Percent Effect” value amounted to 16.17%.

Consider `CCc1cnc(CN(C(C)=O)C2CCN(CC(=O)N3CCCC3)C2)o1` (stereo unspecified), for which the “Percent Effect” value (30 µM) is recorded as 28.38%.

In the case of `Cc1cc(NCCN)nc2ccccc12.O=[N+]([O-])O`, the “Percent Effect” value (30.3 µM, […]) is given as 54.09%.

Turning to `Cc1cc(NCCS(C)(=O)=O)nc2ccccc12`, where the note is “30.3 µM, […]”, the “Percent Effect” value is on record as 25.68%.

For `Cc1cc(NCCCNS(C)(=O)=O)nc2ccccc12`, the “Percent Effect” value (30.3 µM, […]) was -8.515%.

On to `CC(C)c1nc(CN(C)C(=O)c2cn3ccsc3n2)cs1`, for which the “Percent Effect” value (30.3 µM, […]) was -3.628%.

Regarding `CC(=O)Nc1nc(CS(=O)(=O)CCCc2ccccc2)cs1`, under “30.3 µM, […]”, the “Percent Effect” value is 22.96%.

With `CCC(C)CS(=O)(=O)NCCc1csc(N2CCCC2)n1` (stereo unspecified), the “Percent Effect” value (30.3 µM, […]) was 43.99%.

As to `O=C1CC2(CCN(Cc3ccc4cccc(O)c4n3)CC2)CN1`, the “Percent Effect” value (30.3 µM, […]) is 0.5464%.

On to `CCCC(C)CS(=O)(=O)NCCc1csc(N2CCCC2)n1` (stereo unspecified), for which the “Percent Effect” value (30.3 µM, […]) is on record as 65.07%.

On to `CCNC(=O)[C@@H]1C[C@H](N)CN1c1cc(C(F)(F)F)nc(N2CCCC2)n1`, for which the “Percent Effect” value (30.3 µM, […]) is recorded as 23.81%.

For `O=C(Cc1nc(-c2ccncc2)n[nH]1)N1CCOCC1`, the “Percent Effect” value (30.3 µM, […]) is recorded as -34.22%.

Take `CC(C)CN1C[C@H]2N(c3ncccn3)CCC[C@@]2(C(=O)NCC2CC2)C1`: the “Percent Effect” value (30.3 µM, […]) was found to be 11.67%.

As for `CCC(CNC(=O)c1nc(=O)[nH][nH]1)Oc1cccc(C(F)(F)F)c1` (stereo unspecified), where the note is “30.3 µM, […]”, the “Percent Effect” value came out at 11.69%.

As for `Cc1ccc(CN2CCCC23CCN(S(=O)(=O)c2ccccc2)C3)o1` (stereo unspecified), the “Percent Effect” value (30 µM, 30.03 µM) turned out to be 49.3%.

Regarding `COCC(=O)N1CCCC(COc2ccccc2C)C1` (stereo unspecified), for the setting “30.3 µM, […]”, the “Percent Effect” value came to 0.2743%.

As to `COc1cccc(Nc2nc(C3CCCNC3)c3ccccn23)c1.Cl` (stereo unspecified), the “Percent Effect” value (30.3 µM, […]) amounted to 2.866%.

For `O=C(Cc1nc(-c2ccncc2)n[nH]1)NCCCN1CCOCC1`, under “30.3 µM, […]”, the “Percent Effect” value was determined as 58.11%.

Regarding `CCOCC1CN(C(=O)c2cscn2)Cc2cn(C)nc21.O=C(O)C(F)(F)F` (stereo unspecified), under “30.3 µM, […]”, the “Percent Effect” value stood at -0.7565%.
